From PubChem BioAssay AID2099 (Broad Institute, 2009)
In all, about 330,000 compounds went through this assay and about 230 (0.07%) were called active. Only a selection was taken, and actives are over-represented in it overall. Values without a mark were called inactive.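 How the source made its calls: active means more than half of a compound's replicate wells show inhibition beyond 50%, single wells judged on their own value; inconclusive means some, but no more than half, of replicates pass 50% inhibition; inactive means no replicate passes 50% inhibition.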

Target: Lysine-specific demethylase 4C (Homo sapiens) (UniProt Q9H3R0)
Assay: JMJD2C H3K9me3 demethylation blockers – biochemical, fluorescence, DELFIA europium, primary screen (AID 2099);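 further: signal counts dimethyl H3K9 product captured on neutravidin plate; 0% = median of DMSO wells and 100% = 0.3 times that DMSO median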
Settings: GST-JMJD2C(1-420) H3K9me3 demethylation, at 2.35 µM, stronger effect = higher value

Chain of Lysine-specific demethylase 4C (Homo sapiens) (Q9H3R0 1-420 limits assumed): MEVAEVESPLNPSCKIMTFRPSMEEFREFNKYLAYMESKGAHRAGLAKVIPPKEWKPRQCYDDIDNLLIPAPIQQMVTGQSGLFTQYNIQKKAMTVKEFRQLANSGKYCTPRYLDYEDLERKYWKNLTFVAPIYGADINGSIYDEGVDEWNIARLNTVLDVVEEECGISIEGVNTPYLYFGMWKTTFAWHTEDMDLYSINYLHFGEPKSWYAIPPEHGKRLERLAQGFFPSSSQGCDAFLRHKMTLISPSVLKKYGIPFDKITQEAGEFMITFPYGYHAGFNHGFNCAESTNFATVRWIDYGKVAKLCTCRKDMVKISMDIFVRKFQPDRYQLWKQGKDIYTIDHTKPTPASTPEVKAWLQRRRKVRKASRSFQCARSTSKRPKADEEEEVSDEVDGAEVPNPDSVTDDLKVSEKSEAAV

Compound	inhibition
COc1cccc(NC(=O)CN(C)CC(=O)c2c(N)n(Cc3ccccc3)c(=O)n(C)c2=O)c1	-0.288%
COc1ccc(CC(NC(C)=O)C(=O)N2CCN(C(=O)Nc3cccc(Cl)c3)CC2)cc1OC (stereo unspecified)	3.8%
Cc1ccc(NC(=O)Nc2ccccc2)c(Br)c1	14.6%
NS(=O)(=O)c1ccc(CNC(=S)NC(=O)c2ccco2)cc1	2.82%
C/C=C/C(=O)Nc1nnc(C(C)C)s1	-0.768%
CN(C)S(=O)(=O)c1ccc(N2CCCC2=O)c([N+](=O)[O-])c1	7.65%
CCOC(=O)C(=Cc1ccccc1OC)C(=O)OCC	-1.48%
Cc1ccc2nc(C)c3c(c2c1)N(c1ccccc1)CC3	0.549%
CCOC(=O)c1ccc(NC(=S)N2CCN(c3ccccn3)CC2)cc1	21.6%
Cc1nn(Cc2ccc(F)cc2)c(C)c1NC(=O)c1noc2c1CCc1ccccc1-2	-8.11%
O=C(COC(=O)c1ccccc1NC(=O)c1ccco1)Nc1ccc2c(c1)OC(F)(F)O2	-7.33%
C=CCN1C(=O)C(O)(CC(=O)c2ccc(Cl)cc2)c2ccccc21 (stereo unspecified)	-1.48%
CC1CCCCC1NC(=O)Cn1cnc2c1c(=O)n(C)c(=O)n2C (stereo unspecified)	6.58%
O=C(CN1CCCCCC1)Nc1ccc(Br)cc1Br	7.23%
O=C(c1ccc(S(=O)(=O)N2CCCC2)cc1)N1CCN(c2ccccc2F)CC1	5.37%
OC(COc1ccc(CN2CCSCC2)cc1)CN1CCCCC1 (stereo unspecified)	6.13%
Cc1ccc(-n2c(CNc3ccc(F)cc3)nnc2SCC(=O)N2CCOCC2)cc1	0.71%
CCOc1ccc(-c2noc(CCC(=O)NC3CCCC3)n2)cc1OC	7.26%
CN(CC1CCCO1)S(=O)(=O)c1ccc(C(=O)Nc2ccc([N+](=O)[O-])cc2)cc1 (stereo unspecified)	-19.5%
CC(C)C[C@H](NC(=O)C1CCC(CNC(=O)[C@@H]2CCCN2C(=O)OC(C)(C)C)CC1)C(=O)O (stereo partly specified)	0.085%
CCC(CO)Oc1cc(NC(=O)c2cccc3ccccc23)c2ncn(C(C)C)c2c1 (stereo unspecified)	51.8% (active)
CCC(CO)Oc1cc(NC(=O)c2cccc(F)c2)c2ncn(C(C)C)c2c1 (stereo unspecified)	-5.85%
Cc1noc(NS(=O)(=O)c2ccc(N3CC(O)=C(c4ccccc4)C3=N)cc2)c1C	-10.1%

Compound	inhibition
O=C1Nc2cc(Cl)c(Cl)cc2N(O)N1c1ccccc1Cl	-2.09%
COc1cc2c(cc1OC)CC1(CCCCC1)N=C2	2.64%
CCC(C(=O)NCCC(C)C)N(Cc1ccccc1Cl)C(=O)c1snc(C(N)=O)c1N (stereo unspecified)	-1.98%
CN1CCN(S(=O)(=O)c2cccc(C(=O)Nc3cccc(S(N)(=O)=O)c3)c2)CC1	-5.59%
COCCCn1c(SCC(=O)Nc2oc(C)c3c(C)n[nH]c(=O)c23)nc2sc3c(c2c1=O)CCC3	-6.89%
COc1ccc(NC(=O)CN(C)C(=O)c2cccc(S(=O)(=O)N3CCN(c4ccccc4)CC3)c2)cc1	38.9%
Cc1cc(NC(=O)[C@H](C)NC(=O)c2ccco2)ccc1Br	-9.73%
NC(=O)c1ccc(N2CCOCC2)nc1	-3.7%
C/C(=N\NC(=O)COc1ccc(C)cc1[N+](=O)[O-])c1ccc2c(c1)OCCO2	9.39%
COc1ccc([N+](=O)[O-])cc1NC(=O)CC1SC(=Nc2cccc(C)c2C)N(/N=C(\C)c2ccc(C)cc2)C1=O (stereo unspecified)	-21.9%
O=C(O)C1CCN1C1CCCCC1 (stereo unspecified)	-9.8%
O=C1C=C(c2ccccc2)CCC1	-14.3%
COC(C[C@@H](O)[C@H](C)[C@H](O)COCc1ccccc1)OC	13.4%
Cc1cc(=O)n2nc(N3CCC(C(=O)Nc4c(F)c(F)c(F)c(F)c4F)CC3)sc2n1	1.58%
CC1=C(C(=O)N(C)C)C(c2ccccc2OC(F)F)NC(=O)N1 (stereo unspecified)	6.88%
Cc1noc(C)c1C(=O)OCC(=O)N1CCN(S(=O)(=O)c2ccc3ccccc3c2)CC1	-0.0421%
CN(C(=O)CSc1cccc[n+]1[O-])C1CCCCC1	-11.4%
CCN(C(=O)CSc1ncnc2sccc12)c1c(N)n(Cc2ccccc2)c(=O)[nH]c1=O	-1.94%
Nc1nc(NCC(=O)O)nc(N2CCCCCC2)c1[N+](=O)[O-]	21.9%
COc1cccc2cc(C(=O)NCc3ccc(C)cc3)c(=N)oc12	0.845%
COC(=O)c1cc(CNC(=O)CC(C)c2ccccc2)ccc1OC (stereo unspecified)	-9.06%
CC(C)C[C@@H](N)c1nnc(SCC(=O)c2ccc(Cl)cc2)o1	-0.106%
COc1ccccc1CNC(=O)COC(=O)c1cccs1	-6.88%

Compound	inhibition
COc1ccc(-c2noc(CCCC(=O)NC3CCCC3)n2)cc1OC	0.509%
CCOC(=O)c1sc(-c2cccc([N+](=O)[O-])c2)cc1N	0.615%
Cc1ccccc1-c1cc(C(=O)NCC2CC2)n(CC2CC(c3cccnc3)=NO2)n1 (stereo unspecified)	-1.99%
CCC(C(=O)Nc1ccc(C(C)C)cc1)c1ccccc1 (stereo unspecified)	-16%
O=C(/C=C/c1cccs1)c1cc(Cl)ccc1OC(=O)N1CCOCC1	98.5%
CCCCn1c(N)c(N(CC(C)C)C(=O)c2cccc(S(=O)(=O)N3CCN(C(C)=O)CC3)c2)c(=O)[nH]c1=O	-1.72%
CC(=O)Nc1ccc(Nc2ncnc3c2nnn3Cc2ccccc2Cl)cc1	1.4%
Cc1sc2ncn(CC(=O)NCCCC(=O)N(C)Cc3ccccc3)c(=O)c2c1C	3.53%
CCC1(C)N(O)C(C)(C)C(c2ccc(OC)cc2)=[N+]1[O-] (stereo unspecified)	1.82%
O=C(c1cc2ccccc2s1)N1CCN(c2ccccn2)CC1	-6.37%
C=CCn1cc(Cl)cc(C(=O)Nc2ccccc2)c1=O	3.59%
CCOc1ccc(N(C)Cc2cc(=O)oc3ccc(OC)cc23)cc1	-5.29%
CN(C)/C=N/c1cc(=O)n(C)c(=O)n1CC1CC1	-0.734%
CCCN(CCC)C(=O)C1c2ccccc2Oc2ccccc21	8.4%
CCN1C(=O)C(=O)N(CC(=O)Nc2cc(C)ccc2C)C1=O	8.4%
OCCC1CN(Cc2ccc3nsnc3c2)CCN1C1CCCC1 (stereo unspecified)	-2.72%
C=CCSc1nc(Cc2ccc(Cl)cc2)nc2ccccc12	-13.3%
COC(=O)C1C(=O)CC(C)(O)C(C(=O)OC)C1c1ccc2c(c1)OCO2 (stereo unspecified)	-4.99%
CCOc1ccc(S(=O)(=O)N2CCC(c3ccccc3)CC2)cc1C(=O)O	-0.18%
O=c1cc(-c2ccccc2)[nH]c2cc(F)ccc12	0.818%
O=C(CN1C(=O)NC2(CCCCCC2)C1=O)NCc1ccc(F)cc1	2.24%
NS(=O)(=O)c1ccc(NC(=S)NNC(=O)c2cccs2)cc1	0.859%
CC(=O)NCCc1ccc(S(=O)(=O)Nc2ccc(C)c(S(=O)(=O)N3CCOCC3)c2)cc1	-18.7%

Compound	inhibition
CCc1nc2cccnc2n1-c1ccc(C(=O)O)cc1	3.28%
COc1ccc(Cl)cc1N(CC(=O)N/N=C/c1ccc(OCC(N)=O)cc1)S(C)(=O)=O	4.78%
COc1cc(CNCc2ccc3c(c2)OCO3)c([N+](=O)[O-])cc1OC	1.62%
Cc1ccsc1/C=N/n1c(=S)[nH]nc(C)c1=O	-1.06%
COc1ccc(CNC(=O)C(=O)N2CCC3(CC2)OCCN3S(=O)(=O)c2ccc(C)cc2)cc1	28.1%
COc1ccc(-c2nnc(SC(=O)N3c4ccccc4Sc4ccccc43)o2)cc1	-0.278%
CCCC(=O)N1CCC(CCC(=O)NC2CC2)CC1	33.1%
C[C@H](C(=O)CC(=O)OC(C)(C)C)[C@H](O)c1ccc(C(F)(F)F)cc1	1.41%
Cc1ccc(C2=NN(C)c3nc4ccccc4n3C2)cc1	4.06%
COc1cccc(NCCC(=O)c2cccc([N+](=O)[O-])c2)c1	4.3%
COc1cccc(COC(=O)C2CCN(S(=O)(=O)c3cccs3)CC2)c1OC	-2.56%
COc1ccc(-c2nc3n(c(=O)c2C#N)CCS3)c(OC)c1	-2.02%
CCCCn1c(N)c(N(CC(C)C)C(=O)c2ccc(-n3c(C)ccc3C)cc2)c(=O)[nH]c1=O	-11.1%
COc1cc(OC)cc(-c2nnc(N(C)C(=O)c3ccncc3)s2)c1	-7.55%
O=C(NCN1CCN(CCO)CC1)c1cnccn1	-26.1%
CCOc1ccc(C(C)=O)cc1COC(=O)c1cnc(Cl)c(Cl)c1	-8.14%
Cc1ccc2oc(C(=O)N3CCN(C)C[C@@H]3C(C)C)c(C)c2c1	-21.1%
C/C(=N\NC(=O)CCn1nc(C)cc1C)C(C)(C)C	-1.66%
O=C(NCc1ccccn1)c1cnc2sccn2c1=O	-1.24%
CCc1ccc(N2CC(O)=C(c3nc4ccccc4c(=O)[nH]3)C2=N)cc1	-0.372%
CN(Cc1ccccc1)C(=O)C(=O)c1cn(CC(=O)N2CCCC2)c2ccccc12	11.9%
CCCCc1ccc(S(N)(=O)=O)cc1	1.85%
